Measurements from PubChem BioAssay AID743314 (Broad Institute, 2014).
Potency and affinity values are given separately. Records with an inconclusive call do not appear. Activity calls are given as the source filed them.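 How the source made its calls: active means fitted half-maximal concentration no higher than twice the top tested dose, in every repeat run; inconclusive means repeat runs disagree, poor fit, or flat partial inhibition; inactive means the rest.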

What follows are compounds tested against Endoplasmic reticulum aminopeptidase 1 (Homo sapiens) (UniProt Q9NZ08) (assay: ERAP1 aminopeptidase inhibitors, dose response, biochemical, cherry-pick, set 2, plate reader (AID 743314)). Conditions: Recombinant ERAP1, Leu-AMC fluorescence, 60 min; series mostly up to 11 µM.
Sequence of Endoplasmic reticulum aminopeptidase 1 (Homo sapiens) (Q9NZ08 whole entry, looked up): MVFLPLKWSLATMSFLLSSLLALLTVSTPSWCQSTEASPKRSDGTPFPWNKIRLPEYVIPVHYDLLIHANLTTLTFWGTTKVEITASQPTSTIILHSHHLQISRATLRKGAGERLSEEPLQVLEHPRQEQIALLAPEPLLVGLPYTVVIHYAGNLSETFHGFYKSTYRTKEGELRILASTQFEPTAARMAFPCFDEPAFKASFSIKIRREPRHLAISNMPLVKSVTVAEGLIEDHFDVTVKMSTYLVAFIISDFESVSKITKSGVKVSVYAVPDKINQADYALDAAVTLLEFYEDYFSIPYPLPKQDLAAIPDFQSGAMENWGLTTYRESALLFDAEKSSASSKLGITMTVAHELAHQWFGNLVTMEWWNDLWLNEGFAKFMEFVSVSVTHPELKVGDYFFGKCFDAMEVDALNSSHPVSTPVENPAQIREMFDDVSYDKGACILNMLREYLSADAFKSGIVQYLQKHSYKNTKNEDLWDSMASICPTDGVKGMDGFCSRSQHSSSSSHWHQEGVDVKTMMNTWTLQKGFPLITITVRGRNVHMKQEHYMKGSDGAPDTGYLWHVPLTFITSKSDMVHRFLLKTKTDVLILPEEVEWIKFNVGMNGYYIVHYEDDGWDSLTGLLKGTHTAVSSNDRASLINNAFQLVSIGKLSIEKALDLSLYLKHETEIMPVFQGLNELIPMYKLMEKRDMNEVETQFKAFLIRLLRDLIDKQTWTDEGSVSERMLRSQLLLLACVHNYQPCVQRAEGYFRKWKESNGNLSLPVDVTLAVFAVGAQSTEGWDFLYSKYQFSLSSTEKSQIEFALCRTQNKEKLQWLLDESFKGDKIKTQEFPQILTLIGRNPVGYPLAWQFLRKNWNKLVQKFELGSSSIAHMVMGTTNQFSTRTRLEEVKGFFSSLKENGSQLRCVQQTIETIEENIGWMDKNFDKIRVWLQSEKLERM

outcome, inactive:
C[C@H](CO)N1C[C@H](C)[C@@H](CN(C)C(=O)Nc2ccccc2)Oc2ccc(NC(=O)Nc3cccc4ccccc34)cc2C1=O, Cc1noc(C)c1NC(=O)N(C)C[C@H]1Oc2c(NC(=O)Nc3ccc(F)cc3)cccc2C(=O)N([C@@H](C)CO)C[C@H]1C, CN(Cc1ccccc1)C(=O)c1ncn(C)c1C(=O)N(C)Cc1ccccc1, COc1ccc(CN(C)C[C@H]2OCCCC[C@@H](C)Oc3ccc(NS(=O)(=O)c4cccs4)cc3C(=O)N([C@@H](C)CO)C[C@@H]2C)cc1, Cc1noc(C)c1S(=O)(=O)Nc1ccc2c(c1)C(=O)N([C@H](C)CO)C[C@@H](C)[C@@H](CN(C)CC1CCCCC1)OCCCC[C@@H](C)O2, C[C@@H]1CCCCO[C@@H](CN(C)Cc2ccc(C(=O)O)cc2)[C@H](C)CN([C@@H](C)CO)C(=O)c2cc(NS(=O)(=O)c3ccc(Cl)cc3)ccc2O1, O=C(O)[C@@H]1[C@@H](CO)[C@@H]2Cn3c(ccc(/C=C/c4ccccc4)c3=O)[C@@H]2N1Cc1ccc2c(c1)OCO2, CN1C2=NCCN2C(=O)c2cc(Cl)ccc21, C[C@H]1CN([C@@H](C)CO)C(=O)c2cc(-c3ccc(F)cc3)cnc2O[C@H]1CN(C)CC1CCCCC1, COc1ccc(CN(C)C[C@H]2OCCCC[C@H](C)Oc3ccc(NS(=O)(=O)c4cccs4)cc3C(=O)N([C@H](C)CO)C[C@H]2C)cc1, COc1ccc(CCOC(=O)CNC(=O)c2ccc(Cl)cc2Cl)cc1, CCN(CC(=O)Nc1ccccc1C(F)(F)F)C(=O)Cn1c(=O)cnc2ccccc21, C[C@@H]1CN([C@H](C)CO)S(=O)(=O)c2ccc(-c3ccccc3)cc2O[C@H]1CN(C)S(C)(=O)=O, COc1ccc(NC(=O)Nc2ccc3c(c2)C(=O)N([C@@H](C)CO)C[C@@H](C)[C@H](CN(C)Cc2ccc(C(=O)O)cc2)OCCCC[C@H](C)O3)cc1, C[C@H](CO)N1C[C@H](C)[C@H](CN(C)C(=O)Nc2ccc(F)cc2)Oc2ccc(NC(=O)CCN3CCOCC3)cc2C1=O, CCc1cc(=O)oc2c(CNCc3ccccc3F)c(O)c(Cl)cc12, COCCN(CC(=O)Nc1cccc(C)c1C)C(=O)CN1C(=O)NC2(CCCCC2)C1=O, Cc1cc(C)cc(N2CC(c3nc4ccccc4n3C)CC2=O)c1 (centres undefined), CCOc1ccc(OCCCC(=O)N2CCN(S(=O)(=O)c3ccc(Cl)cc3)CC2)cc1, CC(=O)Nc1ccc2nc(NC(=O)CN3CCOCC3)sc2c1, CCc1c(C)c2cc(Cl)c(O)c(CN3CCCC3)c2oc1=O, C[C@H](CO)N1C[C@H](C)[C@H](CN(C)CC2CCCCC2)Oc2ncc(-c3ccc(F)cc3)cc2C1=O, O=C(c1ccccc1)N1CC(=O)N2[C@H](CO)[C@@H](c3ccc(-c4ccccc4)cc3)[C@H]2C1, COc1ccc(CCC(=O)NC2CCCc3ccccc32)cc1OC (centres undefined), CCN(CC)c1ccc2c(C)c(Cl)c(=O)oc2c1, Cc1noc(C)c1NC(=O)N(C)C[C@H]1Oc2c(NC(=O)Nc3ccc(F)cc3)cccc2C(=O)N([C@@H](C)CO)C[C@@H]1C, COc1ccc(-c2c(C)c3ccc(O)cc3oc2=O)cc1OC, COc1ccc(C(=O)NCc2nnc(SCC(=O)NC3CCCCC3)n2C)cc1, O=C(C[C@@H]1CC[C@@H]2[C@H](COC[C@@H](O)CN2C(=O)Cc2ccccc2)O1)NC1CCC1, C[C@H]1CCCCO[C@@H](CN(C)S(=O)(=O)c2cn(C)cn2)[C@@H](C)CN([C@@H](C)CO)C(=O)c2cc(NC(=O)Nc3ccccc3)ccc2O1, C[C@H](CO)N1C[C@H](C)[C@@H](CN(C)C)Oc2c(NC(=O)Nc3ccc(C(F)(F)F)cc3)cccc2C1=O, O=C(C[C@H]1CC[C@H](NC(=O)C2CCOCC2)[C@H](CO)O1)NCc1ccncc1, Cc1cc(C)n2nc(C(=O)N3CCN(c4ccc([N+](=O)[O-])cc4)CC3)nc2n1, Cc1noc(C)c1NC(=O)N(C)C[C@@H]1Oc2c(NC(=O)Nc3ccc(F)cc3)cccc2C(=O)N([C@H](C)CO)C[C@H]1C, Cn1cnc(C(=O)N2CCN(C(=O)OC(C)(C)C)CC2)c1C(=O)N1CCN(C(=O)OC(C)(C)C)CC1, CCN1CCN(c2ccc(S(=O)(=O)N3CCCCC3)cc2NC(=O)c2ccccc2)CC1, Cc1ccc(S(=O)(=O)Nc2ccc3c(c2)CC(=O)N([C@H](C)CO)C[C@H](C)[C@H](CN(C)Cc2ccccc2)O3)cc1, Cc1cc(Br)ccc1NC(=O)CN(C)C(=O)Cn1c(=O)cnc2ccccc21, C[C@@H]1CCCCO[C@H](CN(C)C)[C@@H](C)CN([C@@H](C)CO)C(=O)c2cc(NS(=O)(=O)c3ccc(Cl)cc3)ccc2O1
